Results as given in PubChem BioAssay (Tox21).
Records with an inconclusive call do not appear. Unmarked numbers belong to inactive results. Calls of active or inactive are those of the source. The call rests on the fitted dose curve; in most records, active means well fitted activation curve with a large enough effect in the signal ratio in the repeat runs (not every such curve was filed as active); inconclusive means weak or mixed curves; inactive means flat fitted curve, though single readings scatter; the % refers to the signal ratio.

Assay: qHTS assay to identify small molecule agonists of the hypoxia (HIF-1) signaling pathway (AID 1224846)
Settings: HRE-bla ME-180 cells, beta-lactamase ratio, 17 h; series mostly up to 76.8 µM
Description: U.S. Tox21 Program National Center for Advancing Translational Sciences [NCATS] NIH Chemical Genomics Center [NCGC] U.S. Environmental Protection Agency [EPA] National Institutes of Environmental Health Sciences [NIEHS] National Toxicology Program [NTP] U.S. Food and Drug Administration [FDA] Tox21 Assay Overview: Hypoxia-inducible factor-1 (HIF-1) is the major hypoxia-regulated transcription factor that controls cellular responses to low oxygen concentration. HIF-1 is composed of two subunits: hypoxia responsive HIF-1-alpha and constitutively expressed HIF-1-beta, which is also known as aryl hydrocarbon receptor nuclear translocator. During hypoxic conditions, HIF-1-alpha heterodimerizes with HIF-1-beta and translocates into the nucleus where the HIF-1 complex binds to the hypoxia-response element (HRE) and activates expression of target genes such as VEGF (vascular endothelial growth factor). The HIF-1 pathway is essential to normal growth and development, and is involved in the pathophysiology of cancer, inflammation, and ischemia. Using a beta-lactamase reporter-gene under control of the hypoxia response element, a cell-based assay [CellSensor(TM) HRE-bla ME-180 from Life Technologies, Carlsbad, CA] was used to measure hypoxia-induced signaling. Tox21 10K library compounds were measured for their ability to induce the reporter gene activity.
Tox21 Assay Protocol Summary: HRE-bla ME-180 cells were dispensed at 2,000 cells per well in 6 uL of assay medium containing 0.5% dialyzed FBS into black wall/clear-bottom 1536-well plates using a Multidrop Combi (Thermo Scientific, Waltham, MA) dispenser. After the assay plates were incubated at 37C and 5% CO2 for 5 hrs, 23 nL of compounds dissolved in DMSO, positive controls or DMSO only was transferred to each well of the assay plate using a Pintool station (Kalypsys, San Diego, CA). The assay plates were incubated at 37C and 5% CO2 for 17 hrs. One uL of LiveBLAzerTM B/G FRET substrate (CCF4-AM) (Life Technologies) was added to each well using a Flying Reagent Dispenser (Aurora Discovery, San Diego, CA).
On the % scale 0 is the no-effect control and ±100 the full control effect.

Compound	outcome	activation
O=S(=O)(O)c1cccc2ccccc12	inactive	
CCCCCCCCCCCCCCC(=O)O	inactive	
Nc1c2c(nc3c1CCC3)CCCC2	inactive	
C[C@H]1C[C@H]2[C@@H]3CCC4=CC(=O)C=C[C@]4(C)[C@H]3C(=O)C[C@]2(C)[C@@]1(O)C(=O)CO	inactive	
C1CCC2(CCCCO2)OC1	inactive	
CN(C)CCCN(C)CCCN(C)C	inactive	
CC(C)(C)c1ccc(-c2ccc(C(C)(C)C)cc2)cc1	inactive	
CCCCCC(C)N (stereo not given)	inactive	
Cc1ccc(-c2ccccc2C#N)cc1	inactive	
N[C@H](C(=O)O)[C@@H](O)c1ccc(O)c(O)c1	inactive	
CCCn1cc[n+](C)c1C	inactive	
Cc1cc(C)c(N=Nc2c(O)c(S(=O)(=O)O)cc3cc(S(=O)(=O)O)ccc23)cc1C		-0.827% [at 7.01 µM]
CCCCCCC#CC(=O)OC	inactive	
CO[Si](C)(OC)c1ccccc1	inactive	
[O-][n+]1cccc(CO)c1	inactive	
CC(C)(C)C(=O)c1ccccc1	inactive	
CCCCCCC1CCC(=O)O1 (stereo not given)	inactive	
Cc1ccc(-c2ncc(Cl)cc2-c2ccc(S(C)(=O)=O)cc2)cn1	inactive	
O=C(c1ccccc1)C1(O)CCCCC1	inactive	
O=C(c1ccccc1O)c1ccccc1O	inactive	

Compound	outcome	activation
CC(C)C(=O)OC(=O)C(C)C	inactive	
CCOC(=O)COc1cc(-n2ncc(C(F)(F)F)c(C)c2=O)c(F)cc1Cl	inactive	
c1ccc2sc(SN3CCOCC3)nc2c1	inactive	
Nc1ccn([C@@H]2O[C@H](CO)[C@@H](O)[C@@H]2O)c(=O)n1	inactive	
CC/C=C\CCOC(C)OCC (stereo not given)	inactive	
CCCO[Si](OCCC)(OCCC)OCCC	inactive	
Nc1ccccn1	inactive	
C=CCCC(=O)O	inactive	
CC1=CC(=O)[C@H]2C[C@@H]1C2(C)C	inactive	
CCOC(=O)C(=O)CCCCCCl	inactive	
NC(=O)NC1N=C([O][Al])NC1=O (stereo not given)	inactive	
CCOC(=O)COC(=O)c1ccccc1C(=O)OCC	inactive	
CC(C)(C)C(=O)Oc1ccc(S(=O)(=O)Nc2ccccc2C(=O)NCC(=O)O)cc1	inactive	
CC(C)(N)C#N	inactive	
CCO[Si](OCC)(OCC)c1ccccc1	inactive	
C1CCC2=NCCCN2CC1	inactive	
CC1=NN(c2cc(S(=O)(=O)O)ccc2Cl)C(=O)C1N=Nc1ccccc1 (stereo not given)	inactive	
C=CC(=O)OCCCl	inactive	
NC(=O)N1c2ccccc2CC(=O)c2ccccc21	inactive	
O=C(O)CCSCCC(=O)O	inactive	
